Assay outcomes: PubChem BioAssay, several laboratories
Rtt109 HAT inh = inhibitors of Candida albicans Rtt109/Vps75 histone acetyltransferase | Q5AAJ8 | purified Rtt109/Vps75, ThioGlo CoA-SH fluorescence, 4 h | inhibition, % at 34.9 µM | hit rate 0.16% among 330,000;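 active = inhibition of at least 50% in every replicate; inconclusive = best replicate reaches 50% inhibition but some replicates fall short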
LANA-H2A inh = blocks KSHV LANA binding to histone H2A/H2B | Q9QR71 | cell-free LANA-H2A/H2B peptide, fluorescence polarization | inhibition, % (no concentration beside the values) | hit rate 0.6% among 320,000; in the data active = inhibition mostly above about 10%, no sharp cut-off; inactive = mostly below about 6.7%
rCAG binder = molecules binding r(CAG) RNA repeats. inhibition, % at 3 µM. hit rate 1.3% among 370,000. r(CAG) RNA repeat, TO-PRO-1 dye displacement fluorescence;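 active = inhibition above the plate cutoff, the mean of all test compounds on that plate plus 3 SD, cut at about 35% in these data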;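 note: 0% = DMSO alone and 100% = 100 µM mitoxantrone as full dye displacement; higher means more dye released from RNA so lower well fluorescence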
ALR H2O2 inh = inhibitors of human sulfhydryl oxidase ALR; P55789; purified ALR, DTT oxidation, H2O2 HRP-luminol luminescence; inhibition, % (test concentration not listed); hit rate 3.8% among 290,000;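 active = mean replicate inhibition above about 79%, with every replicate also reaching it, limit read from the data; inconclusive = only one of the two criteria met; inactive = mean below limit and not every replicate reaching it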
ABHD5-PLIN5 inh = ABHD5-PLIN5 protein interaction inhibition | hit rate 0.78% among 360,000 | inhibition, % at 4 µM | Split G. princeps luciferase complementation, luminescence, 4 h | Q00G26+Q8WTS1;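 active = inhibition above the mean inhibition across every tested compound plus 3 SD, cut at about 22% in these data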;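 note: 0% = DMSO only wells and the 100% control is not disclosed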
Target sequence (Q00G26 whole entry, looked up): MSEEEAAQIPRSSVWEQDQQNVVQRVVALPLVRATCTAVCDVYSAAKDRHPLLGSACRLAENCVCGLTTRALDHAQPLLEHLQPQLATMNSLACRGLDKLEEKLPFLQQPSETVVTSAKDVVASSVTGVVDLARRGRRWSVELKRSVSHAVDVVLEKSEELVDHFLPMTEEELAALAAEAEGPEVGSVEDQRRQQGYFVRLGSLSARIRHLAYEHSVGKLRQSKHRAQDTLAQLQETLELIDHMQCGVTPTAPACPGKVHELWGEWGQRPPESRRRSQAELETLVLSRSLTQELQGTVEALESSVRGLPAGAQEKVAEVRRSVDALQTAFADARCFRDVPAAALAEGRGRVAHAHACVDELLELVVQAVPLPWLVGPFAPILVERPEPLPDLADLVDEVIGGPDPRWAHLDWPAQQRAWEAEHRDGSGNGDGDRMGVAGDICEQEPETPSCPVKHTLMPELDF
Target sequence (Q8WTS1 whole entry, looked up): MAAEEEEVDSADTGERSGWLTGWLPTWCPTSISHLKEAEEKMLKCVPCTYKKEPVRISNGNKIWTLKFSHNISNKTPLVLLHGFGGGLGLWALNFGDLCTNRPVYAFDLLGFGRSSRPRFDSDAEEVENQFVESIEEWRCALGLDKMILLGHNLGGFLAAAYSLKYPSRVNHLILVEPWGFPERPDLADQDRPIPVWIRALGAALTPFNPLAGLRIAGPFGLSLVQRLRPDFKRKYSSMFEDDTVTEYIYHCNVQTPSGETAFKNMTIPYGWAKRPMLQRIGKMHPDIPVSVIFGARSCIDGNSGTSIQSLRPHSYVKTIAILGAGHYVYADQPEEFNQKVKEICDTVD
PRMT1 inh = PRMT1 (human) inhibition, primary screen. AID 652257. hit rate 1.3% among 370,000. recombinant PRMT1, activity-based probe fluorescence polarization. inhibition, % at 2.79 µM. Q99873;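 active = inhibition above about 21% made by adding two undisclosed values, limit read from the data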
rCAG binder conf = r(CAG) RNA repeat binding, confirmation | inhibition, % at 3 µM | AID 652065 | hit rate 70% among 4,300 | TO-PRO-1 dye displacement fluorescence | shares compounds with rCAG binder;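 active = inhibition above a per-plate cutoff, the mean inhibition of sample wells plus 3 SD, cut at about 35% in these data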;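 note: loss of TO-PRO-1 fluorescence as compound displaces dye from 1x1 AA loop RNA; 0% = DMSO only wells and 100% = 100 µM mitoxantrone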
dCAG dye counter = counter-screen for rCAG RNA binders: DNA CAG dye complex inhibitors; shares compounds with rCAG binder; d(CAG) DNA oligo TO-PRO-1 dye displacement, fluorescence; inhibition, % at 3 µM; hit rate 94% among 4,300; AID 652068;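 active = inhibition above its plate's cutoff, the mean test-well inhibition plus 3 SD, cut at about 4.8% in these data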;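 note: 0% = DNA dye mix with DMSO and 100% = 100 µM mitoxantrone; hits displace the dye from DNA and so lower well fluorescence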
dCAG dye DR = counter-screen for rCAG binders: inhibitors of DNA CAG TO-PRO-1 complex; shares compounds with rCAG binder; DNA CAG/GTC duplex TO-PRO-1 dye displacement fluorescence; IC50, µM; hit rate 20% among 250; in the data active = IC50 below about 10 µM
Numbers without * were called inactive; ? = inconclusive; nt = no result shown. This is a sample that favours compounds with a hit; in the whole collection about 5.9% have one here.

SMILES	Rtt109 HAT inh	LANA-H2A inh	rCAG binder	ALR H2O2 inh	ABHD5-PLIN5 inh	PRMT1 inh	rCAG binder conf	dCAG dye counter	others
O=C(Nc1ccc(F)c(F)c1)C1CCCN(S(=O)(=O)c2cnc[nH]2)C1 (stereo not drawn)	15	2	nt	nt	0	nt	nt	nt
COC(=O)C12CCCN1C1C(=O)N(Cc3ccc(C(N)=O)cc3)CC1C2 (stereo not drawn)	nt	nt	5	nt	nt	-1	nt	nt
c1ccc(CNC2=NCCCCC2)cc1	-1	14	1	-4	5	4	nt	nt
CCN(C(=O)CSc1nc2ccc([N+](=O)[O-])cc2s1)c1c(N)n(Cc2ccccc2)c(=O)[nH]c1=O	1	nt	7	nt	3	-1	nt	nt
CCOC(=O)[C@]12CCCC=C1N(CCc1ccc(OC)c(OC)c1)C(=O)[C@H](CC(=O)NCCCCc1ccccc1)C2	nt	nt	5	nt	3	0	nt	nt
COc1cc(/C=C2/S/C(=N/S(=O)(=O)Cc3ccccc3)NC2=O)c([N+](=O)[O-])cc1OC	25	-4	73*	29	-2	8	67*	29*
O=C(O)CSc1cc(C(=O)c2ccccc2O)cn2c(=O)c3c(-c4ccccc4)csc3nc12	-5	0	53*	98*	1	0	90*	74*
O=C(CN1C(=O)S/C(=C\C=C\c2ccccc2)C1=O)Nc1ccc(C(=O)O)cc1	32	-2	54*	98*	17	12	46*	18*
Cc1ccnc(SCC(=O)N2CCN(c3cccc(Cl)c3)CC2)n1	11	-2	-2	19	-2	6	nt	nt
Cc1ccc(N2C(=O)N(CC(=O)Nc3cccc(Cl)c3)C(=O)C2C)cc1 (stereo not drawn)	13	0	1	-2	5	0	nt	nt
CCOC(=O)Cn1c(=O)oc2cc(S(=O)(=O)Nc3cc(OCC)ccc3OCC)ccc21	11	0	3	nt	10	-6	nt	nt
Cc1ccc([C@@H]2CC=C(C(=O)O)[C@H](c3ccc(Cl)cc3)N2S(=O)(=O)c2ccc(C)cc2)cc1	21	-5	84*	6	-8	3	78*	45*
O=c1[nH]c(Nc2ccccc2)cc2cc(Br)ccc12	3	-1	37*	-1	-5	12	14	15*
Cc1ccc(CNC(=O)C2CCN(S(=O)(=O)c3cccs3)CC2)cc1	-4	-4	3	-3	8	1	nt	nt
O=C(NN1C(=O)c2cc(Br)ccc2NC1c1cc(Br)cc(Br)c1O)c1ccncc1 (stereo not drawn)	10	-3	51*	10	0	-1	42*	14*
CCCCCc1cc(=O)oc2c(C(CCN3CCCC3)c3ccc(N(C)C)cc3)c(OC)cc(OC)c12 (stereo not drawn)	?	-1	5	nt	9	-3	nt	nt
C=CCn1c(SCC(=O)c2ccc(O)c(O)c2)nnc1-c1ccccc1OC	5	2	13	64	0	10	nt	nt
CC(C)CS(=O)(=O)C1=NN2C(=N)/C(=C\c3ccc(OC(=O)c4ccco4)cc3)C(=O)N=C2S1	-1	11	81*	21	2	0	87*	66*
COc1ccc(C(=O)N/N=C/c2ccc(OC)c(COc3ccccc3)c2)cc1	4	5	-1	-4	15	-4	nt	nt
O=C(Nc1ccc(Cl)cc1)Nc1ccccc1C(=O)O	2	-11	14	14	5	-1	nt	nt
Cc1ccccc1NC(=O)CSc1nnc(-c2ccco2)c(-c2ccco2)n1	33	0	nt	nt	19	nt	nt	nt
CCCC[C@@H]1C=C(C(=O)O)[C@H](c2ccc(Cl)c(Cl)c2)N1S(=O)(=O)c1ccc(C)cc1	4	1	80*	nt	-2	2	69*	34*
CCOC(=O)c1sc(NC(=O)Cc2ccc(F)cc2)nc1C	-1	-3	-1	11	0	-7	nt	nt
CCCCNC(=O)c1onc(CSc2ccc(C(C)C)cc2)c1C(=O)O	6	1	51*	67	-3	2	48*	11*
